# A number with no mark means an inactive call. Results filed as inconclusive are left out. A call without a number means that no potency is given here. The source made the active and inactive calls. Unless noted, calls come from the whole dose curve; as a rule, active = well fitted curve in the direction sought with a large enough effect in the repeat runs; inconclusive = weak or mixed curves; inactive = no such curve, though single readings can be large; an effect the other way counts as inactive or inconclusive.
# How the values were obtained:
# [1] = qHTS assay to identify small molecule agonists of the progesterone receptor (PR) signaling pathway - cell viability counter screen (AID 1346799; calls by dose curve; note: nearly all actives have a fitted effect of over 45% in size; note: potency is the fitted concentration of half-maximal effect)
# Procedure, shortened: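 Cytotoxicity in PR-bla HEK293T cells: 16 h compound, 37C; CellTiter-Glo added post-FRET read; luminescence after 30 min RT.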
# [2] = qHTS assay to identify small molecule antagonists of the TGF-beta/Smad signaling pathway - cell viability counter screen (AID 1346824); note: nearly all actives have a fitted effect of over 50% in size; note: potency is the fitted concentration of half-maximal effect
# Procedure, shortened: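 Cytotoxicity counter-screen run in the same wells as the beta-lactamase Smad reporter read: CellTiter-Glo luminescence after 30 min at room temperature. HEK 293T SBE-bla cells had 5 hr compound exposure at 37 C with TGF-beta1 (0.25 ng/mL stock).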
# [3] = qHTS assay to identify small molecule agonists of the TGF-beta/Smad signaling pathway - cell viability counter screen (AID 1346829); note: nearly all actives have a fitted effect of over 45% in size; note: potency is the fitted concentration of half-maximal effect
# Procedure, shortened: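 Compound-treated SBE-bla HEK 293T cells (5 hr, 37 C) were assessed for viability with CellTiter-Glo in parallel with the reporter read.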
# [4] = qHTS assay to identify small molecule agonists of the TGF-beta/Smad signaling pathway (AID 1346859; active = well fitted activation curve with a large enough effect in the signal ratio in the repeat runs, not every such curve was filed as active; the % refers to the signal ratio; note: series mostly up to about 77 µM)
# Procedure, shortened: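 Stable Smad binding element-beta-lactamase HEK 293T cells; 5 hr compound exposure at 37 C under 5% CO2; 2 hr room-temperature substrate step; fluorescence excited at 405 nm, collected at 460 nm and 530 nm.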
# [5] = target: Thyrotropin-releasing hormone receptor (Homo sapiens) (UniProt P34981); experiment: qHTS assay to identify small molecule antagonists of the thyrotropin-releasing hormone receptor (TRHR) signaling pathway (AID 1346877; active = well fitted inhibition curve with a large enough effect in the repeat runs, not every such curve was filed as active; note: series mostly up to about 51 µM)
# Thyrotropin-releasing hormone receptor (Homo sapiens), sequence (P34981 whole entry, looked up): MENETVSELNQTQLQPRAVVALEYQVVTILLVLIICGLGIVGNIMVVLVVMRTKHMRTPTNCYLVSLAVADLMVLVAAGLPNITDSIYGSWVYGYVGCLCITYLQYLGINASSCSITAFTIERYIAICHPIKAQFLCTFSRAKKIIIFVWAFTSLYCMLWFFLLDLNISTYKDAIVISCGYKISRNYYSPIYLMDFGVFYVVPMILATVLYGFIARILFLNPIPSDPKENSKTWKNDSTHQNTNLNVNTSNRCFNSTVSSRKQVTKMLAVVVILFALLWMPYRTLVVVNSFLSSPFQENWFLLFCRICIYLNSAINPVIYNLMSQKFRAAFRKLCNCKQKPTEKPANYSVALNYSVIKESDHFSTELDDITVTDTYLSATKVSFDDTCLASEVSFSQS
# Procedure, shortened: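 HEK293/TRHR cells, 18 h, 37 °C; Ca2+ dye 2 h; cpd 5 min RT; TRH 1 nM final; fluorescence read 3 min, 1 s intervals; 15 concs, triplicate.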
# [6] = Human pregnane X receptor (PXR) small molecule agonists, qHTS cell viability counter screen (AID 1346977); note: nearly all actives have a fitted effect of over 50% in size; note: potency is the fitted concentration of half-maximal effect
# Procedure, shortened: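 Readout is CellTiter-Fluor fluorescence from PXR-Luc HepG2 cells. Plated cells rested 5hr, then were treated with compounds for 24hr at 37C and 5% CO2, with reagent present during the last hour.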
# [7] = Caspase-3/7 induction in HepG2 cells by small molecules, qHTS assay (AID 1346978); note: nearly all actives have a fitted effect of over 15% in size; note: potency is the fitted concentration of half-maximal effect
# Procedure, shortened: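 Caspase-3/7 induction was measured by Caspase-Glo 3/7 luminescence (30 min, room temperature) after a 17 hr compound exposure of wild-type HepG2 cells seeded at 2,000 per well and pre-incubated 5 hr.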
# [8] = Caspase-3/7 induction in CHO-K1 cells by small molecules, qHTS cell viability counter screen (AID 1346979); note: nearly all actives have a fitted effect of over 35% in size; note: potency is the fitted concentration of half-maximal effect
# Procedure, shortened: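 To flag cytotoxic compounds, treated CHO-K1 wild-type cells were given CellTiter-Fluor at 16hr and read fluorescently after 1hr at 37C; the caspase-3/7 luminescence was measured in these same wells.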
# [9] = Caspase-3/7 induction in CHO-K1 cells by small molecules, qHTS assay (AID 1346980); note: nearly all actives have a fitted effect of over 15% in size; note: potency is the fitted concentration of half-maximal effect
# Procedure, shortened: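 Luminescent Caspase-Glo 3/7 read (30min, room temperature) quantified apoptosis induction. Cells were wild-type CHO-K1, treated with compound for 17hr at 37 C and 5% CO2.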
# [10] = Caspase-3/7 induction in HepG2 cells by small molecules, qHTS cell viability counter screen (AID 1346981); note: nearly all actives have a fitted effect of over 30% in size; note: potency is the fitted concentration of half-maximal effect
# Procedure, shortened: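 Fluorescence read-out of live-cell protease activity (CellTiter-Fluor) after 1 hr with reagent. This was measured in the same wells as the caspase-3/7 luminescence, on HepG2 cells exposed to DMSO-dissolved compounds for 16 hr at 37 C.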
# [11] = target: Nuclear receptor subfamily 1 group I member 2 (Homo sapiens) (UniProt O75469); experiment: Human pregnane X receptor (PXR) small molecule agonists, qHTS assay (AID 1346982); note: nearly all actives have a fitted effect of over 35% in size; note: potency is the fitted concentration of half-maximal effect
# Nuclear receptor subfamily 1 group I member 2 (Homo sapiens), sequence (O75469 whole entry, looked up): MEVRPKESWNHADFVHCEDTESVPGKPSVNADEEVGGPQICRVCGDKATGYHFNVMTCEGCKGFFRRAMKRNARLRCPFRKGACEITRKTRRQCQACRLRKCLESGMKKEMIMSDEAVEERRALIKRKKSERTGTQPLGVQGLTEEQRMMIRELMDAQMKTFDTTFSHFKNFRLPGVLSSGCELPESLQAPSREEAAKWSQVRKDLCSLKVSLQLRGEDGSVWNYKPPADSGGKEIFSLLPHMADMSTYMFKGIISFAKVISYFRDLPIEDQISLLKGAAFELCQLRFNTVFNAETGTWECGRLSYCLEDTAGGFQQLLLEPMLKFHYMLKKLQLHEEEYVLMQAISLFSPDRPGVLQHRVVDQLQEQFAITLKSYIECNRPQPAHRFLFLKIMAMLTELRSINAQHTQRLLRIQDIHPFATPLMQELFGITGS
# Procedure, shortened: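 HepG2 PXR-Luc reporter line, 5% charcoal-stripped FBS; 5 hr pre-incubation, compound (DMSO) 24 hr at 37 C/5% CO2; ONE-Glo 30 min RT; luminescence read-out.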
# [12] = target: Cytochrome P450 2D6 (Homo sapiens) (UniProt P10635); experiment: Cytochrome P450 Family 2 Subfamily D Member 6 (CYP2D6) small molecule antagonists: luciferase reporter qHTS assay (AID 1671196); note: nearly all actives have a fitted effect of over 50% in size; note: potency is the fitted concentration of half-maximal effect
# Cytochrome P450 2D6 (Homo sapiens), sequence (P10635 whole entry, looked up): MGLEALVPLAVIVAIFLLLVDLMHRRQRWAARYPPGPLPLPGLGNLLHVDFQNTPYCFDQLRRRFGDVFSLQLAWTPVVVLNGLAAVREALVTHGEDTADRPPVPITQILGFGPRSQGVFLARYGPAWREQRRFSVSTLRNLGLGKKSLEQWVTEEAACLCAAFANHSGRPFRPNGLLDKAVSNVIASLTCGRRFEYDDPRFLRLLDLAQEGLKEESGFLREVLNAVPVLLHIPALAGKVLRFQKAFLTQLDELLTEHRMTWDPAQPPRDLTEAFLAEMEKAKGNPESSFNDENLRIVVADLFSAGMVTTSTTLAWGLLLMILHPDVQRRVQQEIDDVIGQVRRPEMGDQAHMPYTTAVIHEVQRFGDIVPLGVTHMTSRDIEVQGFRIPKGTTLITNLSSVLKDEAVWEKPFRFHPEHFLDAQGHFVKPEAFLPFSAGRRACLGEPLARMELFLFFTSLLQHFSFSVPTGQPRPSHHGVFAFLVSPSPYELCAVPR
# Procedure, shortened: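 Luminogenic proluciferin substrate, CYP2D6 enzyme; 10 min RT preincubation with compound, NADPH regeneration system added, 1 h RT. Stop/detection reagent, 20 min RT, luminescence read (RLU). Signal proportional to CYP activity.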
# [13] = target: Cytochrome P450 2C19 (Homo sapiens) (UniProt P33261); experiment: Cytochrome P450 Family 2 Subfamily C Member 19 (CYP2C19) small molecule antagonists: luciferase reporter qHTS assay (AID 1671197); note: nearly all actives have a fitted effect of over 65% in size; note: potency is the fitted concentration of half-maximal effect
# Cytochrome P450 2C19 (Homo sapiens), sequence (P33261 whole entry, looked up): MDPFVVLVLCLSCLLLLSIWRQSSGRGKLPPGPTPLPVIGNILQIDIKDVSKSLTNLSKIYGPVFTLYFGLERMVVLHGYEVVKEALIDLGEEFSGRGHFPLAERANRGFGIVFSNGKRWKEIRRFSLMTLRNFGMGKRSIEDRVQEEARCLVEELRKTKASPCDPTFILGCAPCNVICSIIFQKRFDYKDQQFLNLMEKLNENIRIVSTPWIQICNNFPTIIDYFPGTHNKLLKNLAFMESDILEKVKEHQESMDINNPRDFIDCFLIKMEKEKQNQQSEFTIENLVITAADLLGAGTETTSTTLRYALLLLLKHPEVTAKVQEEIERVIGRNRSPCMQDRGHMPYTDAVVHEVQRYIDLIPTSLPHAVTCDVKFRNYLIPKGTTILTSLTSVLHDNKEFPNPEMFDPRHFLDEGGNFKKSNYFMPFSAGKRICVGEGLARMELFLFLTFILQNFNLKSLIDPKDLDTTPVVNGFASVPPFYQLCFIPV
# Procedure, shortened: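 P450-Glo CYP2C19 screening system; proluciferin substrate; DMSO compound stocks; 10 min RT preincubation; NADPH regeneration, 1 h at 37C; luciferin detection reagent, 20 min RT; luminescence as RLU.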
# [14] = target: Cytochrome P450 2C9 (Homo sapiens) (UniProt P11712); experiment: Cytochrome P450 Family 2 Subfamily C Member 9 (CYP2C9) small molecule antagonists: luciferase reporter qHTS assay (AID 1671198); note: nearly all actives have a fitted effect of over 50% in size; note: potency is the fitted concentration of half-maximal effect
# Cytochrome P450 2C9 (Homo sapiens), sequence (P11712 whole entry, looked up): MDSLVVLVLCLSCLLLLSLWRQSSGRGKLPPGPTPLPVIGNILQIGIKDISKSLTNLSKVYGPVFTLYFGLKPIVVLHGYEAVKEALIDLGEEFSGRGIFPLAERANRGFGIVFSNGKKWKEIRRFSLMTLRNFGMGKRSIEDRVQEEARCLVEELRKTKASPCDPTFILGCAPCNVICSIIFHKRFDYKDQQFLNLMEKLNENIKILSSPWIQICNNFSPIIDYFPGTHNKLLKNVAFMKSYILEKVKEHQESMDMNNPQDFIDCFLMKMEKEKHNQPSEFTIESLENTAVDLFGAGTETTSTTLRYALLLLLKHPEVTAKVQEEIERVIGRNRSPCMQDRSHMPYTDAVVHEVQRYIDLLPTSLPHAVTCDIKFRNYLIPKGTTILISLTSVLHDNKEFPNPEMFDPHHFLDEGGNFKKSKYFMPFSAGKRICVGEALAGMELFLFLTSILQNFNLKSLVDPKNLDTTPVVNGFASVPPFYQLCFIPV
# Procedure, shortened: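 Enzyme-substrate mix preincubated with compound 10 min at room temperature; reaction started with NADPH regeneration solution, 1 h 37C. Luminescent luciferin product read after 20 min detection reagent.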
# [15] = target: Cytochrome P450 1A2 (Homo sapiens) (UniProt P05177); experiment: Cytochrome P450 Family 1 Subfamily A Member 2 (CYP1A2) small molecule antagonists: luciferase reporter qHTS assay (AID 1671199); note: nearly all actives have a fitted effect of over 50% in size; note: potency is the fitted concentration of half-maximal effect
# Cytochrome P450 1A2 (Homo sapiens), sequence (P05177 whole entry, looked up): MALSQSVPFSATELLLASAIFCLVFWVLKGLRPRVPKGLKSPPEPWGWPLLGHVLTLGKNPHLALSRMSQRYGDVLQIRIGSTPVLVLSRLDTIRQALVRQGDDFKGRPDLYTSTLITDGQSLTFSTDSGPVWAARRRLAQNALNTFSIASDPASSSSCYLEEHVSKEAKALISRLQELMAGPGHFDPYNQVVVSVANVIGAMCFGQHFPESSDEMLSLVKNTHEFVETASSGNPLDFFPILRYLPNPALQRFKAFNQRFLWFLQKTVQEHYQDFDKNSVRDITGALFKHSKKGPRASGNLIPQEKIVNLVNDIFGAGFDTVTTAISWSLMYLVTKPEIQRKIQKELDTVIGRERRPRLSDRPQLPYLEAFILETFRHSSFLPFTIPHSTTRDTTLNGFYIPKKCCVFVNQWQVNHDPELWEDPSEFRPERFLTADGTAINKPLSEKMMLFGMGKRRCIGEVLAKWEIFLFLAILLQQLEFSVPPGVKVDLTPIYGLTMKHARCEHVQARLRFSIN
# Procedure, shortened: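 Luminescence readout (relative luminescence units) after luciferin detection reagent, 20 min RT. Preceded by 1 h room-temperature CYP1A2 reaction with NADPH regeneration solution following 10 min compound preincubation with enzyme and proluciferin substrate. Furafylline positive control.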
# [16] = target: Voltage-gated inwardly rectifying potassium channel KCNH2 (Homo sapiens) (UniProt Q12809); experiment: Human Ether-a-go-go-Related Gene (hERG) channel small molecule antagonists: fluorescence cell-based qHTS assay (AID 1671200); note: nearly all actives have a fitted effect of over 50% in size; note: potency is the fitted concentration of half-maximal effect
# Voltage-gated inwardly rectifying potassium channel KCNH2 (Homo sapiens), sequence (Q12809 whole entry, looked up): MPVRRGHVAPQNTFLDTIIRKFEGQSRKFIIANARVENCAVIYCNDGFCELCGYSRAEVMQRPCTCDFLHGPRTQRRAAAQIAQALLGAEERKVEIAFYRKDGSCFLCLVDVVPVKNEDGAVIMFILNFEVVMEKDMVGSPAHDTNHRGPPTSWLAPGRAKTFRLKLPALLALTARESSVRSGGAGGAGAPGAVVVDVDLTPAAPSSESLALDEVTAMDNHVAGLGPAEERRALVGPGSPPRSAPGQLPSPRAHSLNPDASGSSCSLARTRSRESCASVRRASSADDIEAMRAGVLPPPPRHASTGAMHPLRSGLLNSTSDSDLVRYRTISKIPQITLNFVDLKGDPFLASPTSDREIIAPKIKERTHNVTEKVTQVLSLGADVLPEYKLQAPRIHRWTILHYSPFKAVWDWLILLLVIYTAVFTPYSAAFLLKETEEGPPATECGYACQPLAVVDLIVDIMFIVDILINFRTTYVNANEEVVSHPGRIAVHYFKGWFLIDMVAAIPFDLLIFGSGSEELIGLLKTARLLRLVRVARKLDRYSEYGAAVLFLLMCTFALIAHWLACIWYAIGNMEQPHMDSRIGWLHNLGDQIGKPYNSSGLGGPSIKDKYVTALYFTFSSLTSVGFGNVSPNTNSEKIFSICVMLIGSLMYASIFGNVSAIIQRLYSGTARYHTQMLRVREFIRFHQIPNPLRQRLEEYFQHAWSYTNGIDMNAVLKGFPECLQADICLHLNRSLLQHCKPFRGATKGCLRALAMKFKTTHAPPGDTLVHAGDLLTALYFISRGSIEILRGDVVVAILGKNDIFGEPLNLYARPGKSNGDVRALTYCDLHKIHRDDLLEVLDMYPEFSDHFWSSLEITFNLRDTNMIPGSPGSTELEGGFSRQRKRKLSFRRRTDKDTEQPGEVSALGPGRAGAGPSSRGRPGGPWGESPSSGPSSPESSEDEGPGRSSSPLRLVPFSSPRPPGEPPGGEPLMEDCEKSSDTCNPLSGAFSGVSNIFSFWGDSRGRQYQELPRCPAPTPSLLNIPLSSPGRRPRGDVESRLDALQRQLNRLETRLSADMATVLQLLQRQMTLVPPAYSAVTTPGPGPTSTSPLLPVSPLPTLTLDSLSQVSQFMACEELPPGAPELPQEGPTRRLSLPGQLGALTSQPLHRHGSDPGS
# Procedure, shortened: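 Measured: Tl+ flux via fluorescence (480/540 nm) in hERG-expressing U2OS cells after 1 h dye loading at room temperature.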
# [17] = target: Thyrotropin-releasing hormone receptor (Homo sapiens) (UniProt P34981); experiment: qHTS assay to identify small molecule agonists of the thyrotropin-releasing hormone receptor (TRHR) signaling pathway (AID 1346891; calls by dose curve;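 note: HEK293 cells expressing TRHR with calcium dye readout; series mostly up to about 58 µM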)
# Procedure, shortened: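 In 1536-format, 1500 TRHR-Hek293 cells per well grew 18 h, took up calcium dye for 2 h at 37 °C, received compound, and were read kinetically; 15-point titrations, triplicates.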
# [18] = target: Nuclear receptor subfamily 1 group I member 2 (Rattus norvegicus) (UniProt Q9R1A7); experiment: Rat pregnane X receptor (rPXR) activation by small molecules, qHTS assay (AID 1346983); settings: rPXR luciferase reporter cells, One-Glo luminescence, 24 h; max activation: active compounds read high; note: nearly all actives have a fitted effect of over 20% in size
# Nuclear receptor subfamily 1 group I member 2 (Rattus norvegicus), sequence (Q9R1A7 whole entry, looked up): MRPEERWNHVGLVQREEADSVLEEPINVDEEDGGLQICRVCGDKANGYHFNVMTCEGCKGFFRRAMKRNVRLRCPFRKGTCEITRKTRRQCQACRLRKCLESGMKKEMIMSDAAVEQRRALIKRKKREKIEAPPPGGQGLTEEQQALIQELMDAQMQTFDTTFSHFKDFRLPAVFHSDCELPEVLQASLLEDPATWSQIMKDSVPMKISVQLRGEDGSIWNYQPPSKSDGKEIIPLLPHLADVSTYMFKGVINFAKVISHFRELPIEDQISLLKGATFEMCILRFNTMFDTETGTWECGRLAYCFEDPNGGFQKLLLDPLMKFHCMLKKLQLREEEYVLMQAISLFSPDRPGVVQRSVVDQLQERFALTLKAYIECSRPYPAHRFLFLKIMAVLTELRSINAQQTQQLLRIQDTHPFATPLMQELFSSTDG
# Procedure, shortened: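 Luminescent readout (One-Glo luciferase, 30 min room temperature) followed 24 hr compound treatment at 37 C of rPXR cells plated 2,000 per well and preincubated 5hr; qHTS format with compounds delivered in DMSO.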
# [19] = target: Nuclear receptor subfamily 1 group I member 2 (Homo sapiens) (UniProt O75469); experiment: CYP3A4 induction through human pregnane X receptor (PXR) by small molecules, qHTS assay (AID 1346984); note: nearly all actives have a fitted effect of over 40% in size
# Procedure, shortened: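 HepG2-derived DPX-2 line carrying PXR plus a CYP3A4-promoter luciferase reporter; cells plated 5 hr, compound-exposed 24 hr at 37C. CYP3A4 activity probed with 3uM (final) Luciferin-IPA for 3hr, then luciferase read after One-Glo.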
# [20] = target: Nuclear receptor subfamily 1 group I member 2 (Homo sapiens) (UniProt O75469); experiment: Human pregnane X receptor (PXR) activation by small molecules, qHTS assay (AID 1346985); note: nearly all actives have a fitted effect of over 40% in size
# Procedure, shortened: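 DPX-2 cells (HepG2 co-transfected with a PXR response element and a CYP3A4-promoter luciferase construct) were seeded at 2,000 per well, rested 5 hr at 37C, then exposed to DMSO-dissolved compounds for 24 hr. Activation was read as luciferase luminescence.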
Compound,Potency [1],Potency [2],Potency [3],outcome [4],Potency [5],Potency [6],Potency [7],Potency [8],Potency [9],Potency [10],Potency [11],Potency [12],Potency [13],Potency [14],Potency [15],Potency [16],Potency [17],max activation [18] [%],Potency [19],Potency [20]
Cn1c(=O)[nH]c2ncn(C)c2c1=O,inactive,inactive,inactive,inactive,inactive,inactive,inactive,inactive,inactive,inactive,inactive,inactive,inactive,inactive,inactive,inactive,,,,
C=C(C)C1CCC(C)CC1O (stereo not drawn),inactive,inactive,inactive,inactive,,inactive,inactive,inactive,inactive,inactive,inactive,inactive,inactive,inactive,inactive,inactive,,,,
CC(O)(c1ccc(Cl)cc1)c1ccc(Cl)cc1,inactive,inactive,inactive,inactive,,,,,inactive,inactive,27.3 µM (active),,0.113 µM (active),7.96 µM (active),31.7 µM (active),49 µM (active),inactive,,,
O=C(CCCCCCCCc1cccnc1)N1CCC(C=C(c2ccccc2)c2ccccc2)CC1,30.6 µM (active),54.9 µM (active),54.9 µM (active),,inactive,,inactive,,inactive,inactive,5.45 µM (active),inactive,,0.633 µM (active),,6.92 µM (active),inactive,,,
c1ccc2c(c1)-c1ccc3ccc4cccc5cc-2c1c3c45,inactive,inactive,inactive,,inactive,inactive,inactive,,inactive,,inactive,inactive,inactive,,,inactive,inactive,,,
Nc1cc([N+](=O)[O-])cc(Cl)c1O,inactive,inactive,,inactive,inactive,,inactive,,inactive,61.1 µM (active),inactive,inactive,79.6 µM (active),39.9 µM (active),,inactive,inactive,,,
CC(C)=CCC[C@H](C)CC=O,inactive,inactive,,inactive,,inactive,inactive,inactive,inactive,inactive,,,,,,inactive,,,,
C/C(=N\[Si](C)(C)C)O[Si](C)(C)C,inactive,inactive,,inactive,inactive,inactive,inactive,inactive,inactive,inactive,inactive,inactive,inactive,inactive,,inactive,inactive,,,
Nc1cccnc1N,inactive,inactive,inactive,inactive,,,inactive,,inactive,,,,,inactive,,inactive,,,,
c1ccc(-c2nc3ccccc3[nH]2)cc1,inactive,inactive,,inactive,inactive,,inactive,,inactive,inactive,9.69 µM (active),31.7 µM (active),35.6 µM (active),35.6 µM (active),7.1 µM (active),inactive,,,,
Nc1c(Br)cc([N+](=O)[O-])cc1Br,inactive,inactive,,inactive,,inactive,inactive,inactive,inactive,inactive,,,79.6 µM (active),inactive,1.78 µM (active),inactive,,,,
CCc1cccc(C)c1N(C(=O)CS(=O)(=O)O)C(C)COC (stereo not drawn),inactive,inactive,,inactive,inactive,inactive,inactive,inactive,inactive,inactive,inactive,inactive,,,inactive,inactive,,,,
CC(=O)[C@]1(O)Cc2c(O)c3c(c(O)c2[C@@H](O[C@H]2C[C@H](N)[C@H](O)[C@H](C)O2)C1)C(=O)c1ccccc1C3=O,1.33 µM (active),inactive,,inactive,inactive,2.66 µM (active),2.11 µM (active),11.9 µM (active),,11.9 µM (active),inactive,,,,,inactive,,,,
CN(C/C=C/c1ccccc1)Cc1cccc2ccccc12,inactive,inactive,,inactive,inactive,inactive,inactive,inactive,inactive,inactive,inactive,0.977 µM (active),3.89 µM (active),,12.9 µM (active),2.39 µM (active),,-2.12,inactive,inactive
N#CCCOCCC#N,inactive,inactive,,inactive,inactive,,inactive,inactive,inactive,inactive,inactive,,inactive,inactive,,inactive,,,,
Oc1ccc2c(c1)CCC2,inactive,inactive,,inactive,inactive,,inactive,inactive,inactive,inactive,inactive,inactive,,inactive,,inactive,,,,
C1CCSC1,inactive,inactive,,inactive,,inactive,inactive,inactive,inactive,inactive,inactive,,inactive,inactive,inactive,inactive,,,,
Nc1cc([N+](=O)[O-])ccc1Cl,inactive,inactive,,inactive,,inactive,inactive,inactive,inactive,inactive,inactive,,,inactive,17.8 µM (active),inactive,,,,
O=[N+]([O-])c1ccc(O)c2ncccc12,inactive,inactive,,inactive,,,inactive,8.41 µM (active),5.96 µM (active),,29.8 µM (active),,inactive,,inactive,inactive,,-6.55,inactive,
